Reference: PubChem BioAssay (EPA / NIEHS)
Values joined by “and” are separate entries in the source; they are usually repeats but may differ in a detail not shown here. Identical values can stand only once. Records with an inconclusive call do not appear. Some compounds were tested as several samples or in several runs, with calls that do not always agree. Active and inactive are the calls of the source. The calls were made as follows: active = hit-call score of the fitted dose curve at least 0.9, where 1 is the maximum; inconclusive = response in the unintended direction; inactive = score below 0.9.

What follows are compounds tested against GAL4 Transcription Factor (Internal Marker), GAL4 (gene 855828) (UniProt P04386) (assay: ATG_GAL4_XSP2: Attagene TRANS-FACTORIAL Multi-Species (XSP2) HepG2 Assay for GAL4 Transcription Factor (Internal Marker) (AID 2283814);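 also: GAL4 reporter mRNA background control in MRTU transfected cells not a receptor target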).
Summary of the method: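 Background-control readout: gain-of-signal fitted against DMSO. After 24 h exposure of transfected HepG2 (MRTU, GAL4-UAS reporters; 3 nM 6-alpha-fluorotestosterone, 1.5 nM norgestrel present), transcripts quantified by RT-PCR and capillary electrophoresis fluorescence.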

Sequence of GAL4 Transcription Factor (Internal Marker), GAL4 (gene 855828) (P04386 whole entry, looked up, the tested form may be a part): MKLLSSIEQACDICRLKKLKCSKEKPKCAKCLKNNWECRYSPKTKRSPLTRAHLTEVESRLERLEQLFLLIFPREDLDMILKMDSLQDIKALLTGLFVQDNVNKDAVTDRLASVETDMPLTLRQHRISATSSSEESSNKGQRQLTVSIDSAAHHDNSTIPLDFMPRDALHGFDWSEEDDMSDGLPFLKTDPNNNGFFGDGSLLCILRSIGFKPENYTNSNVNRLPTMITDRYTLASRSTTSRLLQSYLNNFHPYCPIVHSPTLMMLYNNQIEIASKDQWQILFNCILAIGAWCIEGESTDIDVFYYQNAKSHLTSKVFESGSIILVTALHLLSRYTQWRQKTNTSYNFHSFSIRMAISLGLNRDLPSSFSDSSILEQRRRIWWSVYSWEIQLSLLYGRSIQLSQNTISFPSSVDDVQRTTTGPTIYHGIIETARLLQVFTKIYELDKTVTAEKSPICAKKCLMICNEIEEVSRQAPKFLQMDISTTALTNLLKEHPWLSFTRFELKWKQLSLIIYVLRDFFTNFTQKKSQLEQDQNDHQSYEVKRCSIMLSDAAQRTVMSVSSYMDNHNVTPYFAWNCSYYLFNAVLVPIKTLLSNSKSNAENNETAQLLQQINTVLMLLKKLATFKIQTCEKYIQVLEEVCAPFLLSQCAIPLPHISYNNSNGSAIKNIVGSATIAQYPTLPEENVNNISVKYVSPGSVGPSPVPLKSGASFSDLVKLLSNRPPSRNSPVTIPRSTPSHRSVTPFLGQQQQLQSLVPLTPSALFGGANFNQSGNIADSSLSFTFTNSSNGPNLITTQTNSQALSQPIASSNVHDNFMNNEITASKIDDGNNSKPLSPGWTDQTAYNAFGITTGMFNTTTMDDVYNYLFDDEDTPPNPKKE

| Structure (SMILES) | outcome |
| --- | --- |
| Clc1ccc(C(c2ccc(Cl)cc2)C(Cl)Cl)cc1 | inactive |
| c1ccc2c(c1)-c1cccc3cccc-2c13 | inactive |
| CC(C)(C)C(O)(CCc1ccc(Cl)cc1)Cn1cncn1 (configuration not stated) | inactive |
| CCCCOC(=O)c1ccccc1C(=O)OCc1ccccc1 | inactive |
| CCC(C)c1ccc(O)cc1 (configuration not stated) | inactive |
| CCCCC(CC)COC(=O)c1ccc(C(=O)OCC(CC)CCCC)c(C(=O)OCC(CC)CCCC)c1 (configuration not stated) | inactive |

What follows are compounds tested on turtle Androgen Receptor (AR), gene 101947425 (assay: ATG_trAR_XSP2: Attagene TRANS-FACTORIAL Multi-Species (XSP2) HepG2 Assay for turtle Androgen Receptor (AR) (AID 2283815);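 as to AC50: reporter mRNA from a Gal4 chimera of turtle AR measured by RT-PCR; potency for gain of reporter signal meaning activation above DMSO baseline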).
Method: ATG_XSP2_multi-species_TRANS is a cell-based, multiplexed assay created by modifying the existing Attagene TRANS-FACTORIAL system to include a panel of nuclear receptors from some or all the following species: human (Homo sapiens), mouse (Mus musculus), frog (Xenopus laevis), zebrafish (Danio rerio), chicken (Gallus gallus), and turtle (Chrysemys picta). The […] format uses HepG2, a human liver cell line, with measurements taken at 24 hours after chemical dosing in a 24-well plate. Xsp2 included 3 nM 6-alpha-fluorotestosterone and 1.5 nM norgestrel to stimulate the androgen receptor.ATG_trAR_XSP2 is one of 29 assay components measured or calculated from the ATG_XSP2_multi-species_TRANS assay. It is designed to make measurements of mRNA induction, a form of inducible reporter, as detected with fluorescence intensity signals by Reverse transcription polymerase chain reaction (RT-PCR) and Capillary electrophoresis technology.The assay endpoint ATG_trAR_XSP2 was analyzed in the positive analysis fitting direction relative to DMSO as the negative control and baseline of activity. […] Furthermore, this assay endpoint can be referred to as a primary readout, because this assay has produced multiple assay endpoints where this one serves a reporter gene function. […]
Human liver HepG2 cells are transiently transfected with multiple reporter transcription units (MRTUs) in 6-well plates using FuGene 6 reagent (Roche; 3 ml FuGene/1 mg DNA). […] A major difference between the CIS and TRANS system is that in CIS activities of endogenous TFs are measured, whereas the TRANS assay evaluates changes in activities of exogenous, chimeric NR-Gal4 proteins. […] The fragments were purified using Qiaquick PCR columns (Qiagen), analyzed on an ABI 3130xL genetic analyzer (Applied Biosystems) with peak positions identified by using a set of X-rhodamine (ROX)-labeled MapMarker1000 molecular weight standards (BioVentures). […]

| Structure (SMILES) | outcome | AC50 |
| --- | --- | --- |
| CCCCCOC(=O)c1ccccc1C(=O)OCCCCC | inactive | – |
| C[C@]12C=CC3=C4CCC(=O)C=C4CC[C@H]3[C@@H]1CC[C@@H]2O | – | 0.00534 µM (active) |
| CCCCOC(=O)c1ccccc1C(=O)OCc1ccccc1 | inactive | – |

What follows are compounds tested against zebrafish Estrogen Receptor (ER1), esr1 (gene 259252) (UniProt P57717) (assay: ATG_zfER1_XSP2: Attagene TRANS-FACTORIAL Multi-Species (XSP2) HepG2 Assay for zebrafish Estrogen Receptor (ER1) (AID 2283816)).
Summary of the method: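 After 24 h compound exposure, RNA from transfected HepG2 cells was reverse-transcribed and reporter transcripts resolved by capillary electrophoresis. The TRANS format reads exogenous zebrafish ER1-Gal4 chimera activity on GAL4-UAS elements; gain of signal against DMSO.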

Sequence of zebrafish Estrogen Receptor (ER1), esr1 (gene 259252) (P57717 whole entry, looked up, the tested form may be a part): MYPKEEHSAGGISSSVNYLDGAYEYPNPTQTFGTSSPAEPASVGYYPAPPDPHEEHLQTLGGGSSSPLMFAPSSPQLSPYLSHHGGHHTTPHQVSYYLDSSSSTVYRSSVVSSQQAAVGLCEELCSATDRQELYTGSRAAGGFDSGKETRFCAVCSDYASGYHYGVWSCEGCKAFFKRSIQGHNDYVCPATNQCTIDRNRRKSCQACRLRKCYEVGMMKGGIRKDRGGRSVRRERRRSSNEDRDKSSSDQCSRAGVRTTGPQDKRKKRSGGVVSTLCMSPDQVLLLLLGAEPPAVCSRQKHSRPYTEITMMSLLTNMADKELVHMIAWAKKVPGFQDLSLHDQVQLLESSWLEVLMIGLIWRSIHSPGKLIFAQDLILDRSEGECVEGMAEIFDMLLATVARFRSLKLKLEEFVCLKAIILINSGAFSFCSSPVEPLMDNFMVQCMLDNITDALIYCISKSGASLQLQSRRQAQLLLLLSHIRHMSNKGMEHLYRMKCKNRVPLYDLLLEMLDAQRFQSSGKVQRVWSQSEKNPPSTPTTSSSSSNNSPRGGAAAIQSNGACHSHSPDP

| Structure (SMILES) | outcome | AC50 |
| --- | --- | --- |
| Clc1ccc(C(c2ccc(Cl)cc2)C(Cl)Cl)cc1 | inactive | – |
| CCC[CH2][Sn]([Cl])([CH2]CCC)[CH2]CCC | inactive | – |
| C[C@]12C=CC3=C4CCC(=O)C=C4CC[C@H]3[C@@H]1CC[C@@H]2O | inactive | – |
| c1ccc2c(c1)-c1cccc3cccc-2c13 | inactive | – |
| Oc1ccc2ccc3cccc4ccc1c2c34 | inactive | 5.13 µM (active) |
| CC(C)(C)C(O)(CCc1ccc(Cl)cc1)Cn1cncn1 (configuration not stated) | inactive | – |
| Clc1ccc(C(c2ccc(Cl)cc2)C(Cl)(Cl)Cl)cc1 | – | 100 µM (active) |
| CCCCOC(=O)c1ccccc1C(=O)OCc1ccccc1 | inactive | – |
| O=[N+]([O-])c1ccc(Oc2ccc(Cl)cc2Cl)cc1 | inactive | – |
| CCC(C)c1ccc(O)cc1 (configuration not stated) | – | 37.7 µM (active) and 28.7 µM (active) |
| CCCCC(CC)COC(=O)c1ccc(C(=O)OCC(CC)CCCC)c(C(=O)OCC(CC)CCCC)c1 (configuration not stated) | inactive | 57.8 µM (active) |
